Hit rate of the full screen: of about 5,500 compounds, about 2,000 (36%) were called active. Roughly 18% stayed inconclusive and do not appear here. Rule as the data show it: active = normalized growth mostly below about 0.91 (no sharp cut-off); inconclusive = no clear call, values can overlap the other calls; inactive = mostly above about 0.92. The list shows a part of the results.
Experiment: chemical genetic growth profiling, strain panel (AID 1159580);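 also: tested at 20 µM; growth read once vehicle control cultures reached saturation at 30 °C; 1 = growth at the plate median or of vehicle wells; lower values mean less growth of the strain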
Conditions: S. cerevisiae deletion strains, growth OD

Measured: normalized growth

CC(=O)NC(C(=O)O)C(C)(C)SN=O (centres undefined)
inactive: locus YAL013W, strain DEP1, hits give low values 1.02 | locus YAL021C, strain ccr4, hits give low values 1.01 | locus YAL026C, strain drs2, hits give low values 0.992 | locus YAL030W, strain snc1, hits give low values 0.991 | locus YBL061C, strain skt5, hits give low values 0.984 | locus YBR009C, strain hhf1, hits give low values 1 | locus YBR021W, strain FUR4, hits give low values 0.977 | locus YBR023C, strain chs3, hits give low values 0.994 | locus YBR171W, strain sec66, hits give low values 0.993 | locus YBR229C, strain ROT2, hits give low values 1.01 | locus YBR231C, strain swc5, hits give low values 0.996 | locus YBR279W, strain paf1, hits give low values 0.986 | locus YCL011C, strain gbp2, hits give low values 0.996 | locus YCL016C, strain dcc1, hits give low values 0.985 | locus YCL029C, strain bik1, hits give low values 0.981 | locus YCL061C, strain MRC1, hits give low values 0.999 | locus YCL069W, strain vba3, hits give low values 0.991 | locus YCR088W, strain abp1, hits give low values 0.983 | locus YDL005C, strain med2, hits give low values 0.977 | locus YDL035C, strain GPR1, hits give low values 1 | locus YDL040C, strain nat1, hits give low values 0.996 | locus YDL074C, strain BRE1, hits give low values 1.06 | locus YDL101C, strain DUN1, hits give low values 1 | locus YDL134C, strain PPH21, hits give low values 1.01 | locus YDL185W, strain tfp1, hits give low values 0.98 | locus YDL192W, strain arf1, hits give low values 0.999 | locus YDR001C, strain nth1, hits give low values 0.984 | locus YDR069C, strain doa4, hits give low values 0.984 | locus YDR101C, strain arx1, hits give low values 1 | locus YDR137W, strain rgp1, hits give low values 1.04 | locus YDR150W, strain NUM1, hits give low values 0.978 | locus YDR159W, strain sac3, hits give low values 0.997 | locus YDR162C, strain NBP2, hits give low values 1.03 | locus YDR195W, strain ref2 0.949 | locus YDR297W, strain sur2, hits give low values 0.98 | locus YDR318W, strain mcm21, hits give low values 1 | locus YDR334W, strain swr1, hits give low values 0.976 | locus YDR335W, strain msn5, hits give low values 0.982 | locus YDR388W, hits give low values 1 | locus YDR392W, strain spt3, hits give low values 0.98 | locus YDR502C, strain sam2, hits give low values 1 | locus YEL003W, strain gim4, hits give low values 0.988 | locus YEL037C, strain rad23, hits give low values 0.984 | locus YEL061C, strain CIN8 (second series), hits give low values 0.989 | locus YEL061C, strain CIN8, hits give low values 1 | locus YER015W, strain faa2, hits give low values 0.996 | locus YER016W, strain bim1, hits give low values 0.991 | locus YER110C, hits give low values 0.984 | locus YER111C, strain swi4, hits give low values 0.981 | locus YER155C, strain BEM2 (second series), hits give low values 0.989 | locus YER155C, strain BEM2, hits give low values 1 | locus YER167W, strain BCK2, hits give low values 0.995 | locus YFR010W, strain ubp6, hits give low values 0.976 | locus YGL078C, strain dbp3, hits give low values 0.99 | locus YGL086W, strain mad1, hits give low values 0.988 | locus YGL167C, strain pmr1, hits give low values 0.99 | locus YGL173C, strain kem1, hits give low values 0.995 | locus YGL227W, strain vid30, hits give low values 0.992 | locus YGL240W, strain doc1, hits give low values 0.989 | locus YGL248W, strain PDE1, hits give low values 1.01 | locus YGL253W, strain hxk2, hits give low values 0.983 | locus YGR078C, strain PAC10, hits give low values 1.02 | locus YGR135W, strain pre9, hits give low values 1 | locus YGR229C, strain SMI1, hits give low values 1.05 | locus YGR252W, strain gcn5, hits give low values 1.01 | locus YHR013C, strain ard1, hits give low values 0.972 | locus YHR027C, strain rpn1, hits give low values 1.01 | locus YHR030C, strain SLT2, hits give low values 1 | locus YHR079C, strain IRE1 (second series), hits give low values 0.999 | locus YHR094C, strain hxt1, hits give low values 0.98 | locus YHR129C, strain ARP1, hits give low values 0.998 | locus YHR142W, strain chs7, hits give low values 0.978 | locus YHR200W, strain rpn10, hits give low values 0.992 | locus YIL066C, strain RNR3, hits give low values 1.01 | locus YIL073C, strain SPO22, hits give low values 0.913 | locus YIL125W, strain kgd1, hits give low values 0.99 | locus YIR030C, strain dcg1, hits give low values 1 | locus YJL092W, strain hpr5, hits give low values 0.983 | locus YJL095W, strain BCK1 (second series), hits give low values 0.989 | locus YJL095W, strain BCK1, hits give low values 1.07 | locus YJL115W, strain asf1, hits give low values 0.986 | locus YJL129C, strain trk1, hits give low values 0.995 | locus YJL134W, strain LCB3, hits give low values 1 | locus YJL154C, strain vps35, hits give low values 0.975 | locus YJL164C, strain tpk1, hits give low values 1 | locus YJL166W, strain qcr8, hits give low values 0.996 | locus YJL168C, strain set2, hits give low values 1.01 | locus YJL187C, strain SWE1 (second series), hits give low values 1 | locus YJL187C, strain SWE1, hits give low values 0.989

From PubChem BioAssay AID1159580 (chemical genetic matrix, 2015)
